Potency data for 34 molecules are collected here from PubChem BioAssay AID1345085 (National Center for Advancing Translational Sciences (NCATS), 2018).

Molecules are shown by their SMILES. Records with an inconclusive call do not appear. Calls of active or inactive are those of the source. The call rests on the fitted dose curve; in most records, active means well fitted cell-killing curve with a large enough effect; inconclusive means small, poorly fitted or top-dose-only effect, or effect the other way; inactive means no such curve, though single readings can be large or run the other way.
Potency means the concentration at half of the fitted maximal effect.

In the experiment the test system is HeLa. Nature of the experiment: Confirmatory qHTS for gynecologic anti-cancer compounds from libraries of approved drugs and bioactive compounds. Further: nearly all actives have a fitted effect of over 55% in size. The conditions noted are these: gynecologic cancer cell panel viability, ATPlite luminescence, 48 h; series mostly up to 57.6 µM. A digest of the protocol:
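IC50 values derive from an ATPlite ATP-content luminescence assay following 48 h treatment at 37 C. Each compound ran as an 11-concentration, threefold series (57.5 uM to 0.977 nM); HEK 293T served as control line for selectivity index.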
In the case of `CN[C@@H](C)C(=O)N[C@H]1CN(C(=O)CC(C)C)CC[C@H]2CC[C@@H](C(=O)NC(c3ccccc3)c3ccccc3)N2C1=O`, the Potency entry was “inactive”. Under `COc1cc(C(=O)N2CCC(N3CCN(C)CC3)CC2)ccc1Nc1ncc2c(n1)N(C)c1ccccc1C(=O)N2C` stands 17200 nM (active); under `COc1cc(-c2nn(C3CCC(N4CCN(C(C)=O)CC4)CC3)c3ncnc(N)c23)ccc1NC(=O)c1cc2ccccc2n1C` (centres undefined), 30600 nM (active); under `NS(=O)(=O)c1ccc(Nc2nc(OCC3CCCCC3)c3[nH]cnc3n2)cc1`, 24300 nM (active). On to `CCn1c(-c2nonc2N)nc2c(C#CC(C)(C)O)ncc(OCC3CCCNC3)c21` (centres undefined), for which the Potency was 21700 nM (active).

Take `CCC1C(=O)N(C)c2cnc(Nc3ccc(C(=O)NC4CCN(C)CC4)cc3OC)nc2N1C1CCCC1` (centres undefined): the Potency was 4.9 nM (active). In the case of `CC(=O)O[C@H]1C(=O)[C@@]2(C)[C@H]([C@H](OC(=O)c3ccccc3)[C@]3(O)C[C@H](OC(=O)[C@H](O)[C@@H](NC(=O)c4ccccc4)c4ccccc4)C(C)=C1C3(C)C)[C@]1(OC(C)=O)CO[C@@H]1C[C@@H]2O`, the Potency is 16.3 nM (active). On to `Cc1ccc2nc(N)[nH]c(=O)c2c1Sc1ccncc1`, for which the Potency was 8630 nM (active). Take `OC[C@H]1O[C@@H](n2cnc3c(=S)nc[nH]c32)[C@H](O)[C@@H]1O`: the Potency is 4320 nM (active).

On to `O=C(/C=C/c1cccc(S(=O)(=O)Nc2ccccc2)c1)NO`, for which the Potency was 5300 nM (active). The result for `COc1cc(Nc2ncc(F)c(Nc3ccc4c(n3)N(COP(=O)(O)O)C(=O)C(C)(C)O4)n2)cc(OC)c1OC` reads 1720 nM (active). Under `CC[C@]1(O)C[C@@H]2CN(CCc3c([nH]c4ccccc34)[C@@](C(=O)OC)(c3cc4c(cc3OC)N(C)[C@H]3[C@@](O)(C(=O)OC)[C@H](OC(C)=O)[C@]5(CC)C=CCN6CC[C@]43[C@@H]65)C2)C1` stands 122 nM (active); under `CCn1cc(-c2ccnc3[nH]c(-c4cccc(CN(C)C)c4)cc23)c(-c2ccc(NC(=O)N(C)C)cc2)n1`, 2980 nM (active). Under `O=C1Cc2cc(CCN3CCN(c4nsc5ccccc45)CC3)c(Cl)cc2N1` stands “inactive”. `O=C1N(c2ccccc2)c2ccccc2C1(Cc1ccncc1)Cc1ccncc1`: the Potency entry is “inactive”.

`CCOc1cc2ncc(C#N)c(Nc3ccc(F)c(Cl)c3)c2cc1NC(=O)/C=C/CN(C)C`: the Potency was 24300 nM (active). The result for `Cc1c(NC(=O)OCC2COCCN2)cn2ncnc(Nc3ccc4c(cnn4Cc4cccc(F)c4)c3)c12` (centres undefined) reads 34300 nM (active). Regarding `CC[C@@]1(O)C(=O)OCc2c1cc1n(c2=O)Cc2cc3cc(O)ccc3nc2-1`, the Potency was 968 nM (active). Under `C[C@]12CCC(=O)C=C1CC[C@@H]1[C@@H]2[C@@H](O)C[C@@]2(C)[C@H]1CC[C@]2(O)C(=O)CO` stands “inactive”; under `CN(C)CC/C=C1\c2ccccc2COc2ccccc21`, “inactive”. The result for `Cc1ccc(C(=O)Nc2cccc(C(F)(F)F)c2)cc1-c1ccc2nc(NCCN3CCOCC3)ncc2c1` reads 7690 nM (active); that for `OCc1ccc(-c2ccc(-c3ccc(CO)s3)o2)s1`, “inactive”. Under `Cc1cnc(Nc2cccc(CN3CCOCC3)c2)nc1Nc1cccc(S(=O)(=O)NC(C)(C)C)c1` stands 1720 nM (active); under `CCC1C(=O)N(C)c2cnc(Nc3ccc(C(=O)NC4CCC(N5CCN(CC6CC6)CC5)CC4)cc3OC)nc2N1C(C)C` (centres undefined), 38.5 nM (active). With `Nc1ccccc1NC(=O)c1ccc(CNc2nccc(-c3cccnc3)n2)cc1`, the Potency is 1530 nM (active). Under `NCCOc1cc(C(=O)Nc2cc(OCCN)c3ccccc3n2)nc(C(=O)Nc2cc(OCCN)c3ccccc3n2)c1` stands 19300 nM (active).

Regarding `CCCC(Nc1nc(-c2ccc(NC(=O)NCC)c(OC)c2)ncc1C)c1cccnc1` (centres undefined), the Potency is 153 nM (active). Regarding `Cn1c(=O)c(-c2c(Cl)cccc2Cl)cc2cnc(Nc3cccc(C(=O)O)c3)nc21`, the Potency is 2430 nM (active). The result for `Nc1ccccc1NC(=O)c1ccc(CNC(=O)OCc2cccnc2)cc1` reads 4320 nM (active); that for `CN(C)c1ccc(-c2nc3ncc(Cl)c(N4CCN(CC(=O)Nc5nccs5)CC4)c3[nH]2)cc1`, 2370 nM (active); that for `CC(Oc1cc(-n2cnc3ccc(CN4CCN(C)CC4)cc32)sc1C(N)=O)c1ccccc1C(F)(F)F` (centres undefined), 2430 nM (active). Under `Nc1nc(=S)c2[nH]cnc2[nH]1` stands 2430 nM (active). The result for `Oc1cn2c(n1)Nc1ccc(Cl)c(Cl)c1C2` reads 10.6 nM (active); that for `CC(C)C[C@H](NC(=O)[C@H](Cc1ccccc1)NC(=O)c1cnccn1)B(O)O`, 6110 nM (active).
